# Source: PubChem BioAssay
# A1 inh: inhibitors of the anti-apoptotic protein A1, read as caspase activation. MEF A1-2A-BIM cells, Caspase-Glo 3/7 luminescence, 3 h; percent of clofoctol response, vehicle zero. caspase activation, % (no concentration beside the values). hit rate 0.066% among 330,000. AID 2462;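 active = over half of replicate activation scores above 10%, or exactly half above 10 with the replicate mean above 10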
# NPR2 activator: GC-B (human) receptor activation; P20594; HEK293-GC-B cells, CNP EC30, cGMP TR-FRET; 0% at EC30 CNP, 100% saturating CNP; activation, % at 10 µM; hit rate 0.11% among 370,000; AID 1920062;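 active = activation at 10 µM reaching about 35% in either raw or pattern-adjusted values, limit read from the data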
# H9c2 TAG inh: triacylglycerol accumulation inhibition; H9c2 cells, Nile Red lipid (TAG) fluorescence; cells loaded with 200 µM oleic acid; inhibition, % at 12.5 µM; hit rate 0.66% among 230,000;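 active = pattern-corrected inhibition of lipid staining of at least 50% with the nuclear-stain viability signal not falling by more than 50%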;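 note: 0% = DMSO wells and 100% = triacsin C control wells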
# Efflux pump mplx: antifungal efflux pump inhibition, Nile Red retention. S. cerevisiae Candida pump triplex. inhibition, % at 10 µM. hit rate 0.44% among 330,000;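 active = plate passing quality check with inhibition over a set limit, or well fluorescence over plate mean plus 4 SD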;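 note: Nile Red retained in pooled yeast measured as flow cytometry median fluorescence; 0% = buffer negative control and 100% = Enniatin B positive control; higher means more Nile Red kept so more efflux inhibition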
# NPR1 activator: GC-A (human) enzyme activation | activation, % at 10 µM | HEK293 GC-A cells, cGMP TR-FRET, EC30 ANP; 0% at EC30 ANP, 100% saturating ANP | hit rate 0.14% among 370,000 | P16066; in the data active = activation above about 40%
# Target sequence (P16066 whole entry, looked up): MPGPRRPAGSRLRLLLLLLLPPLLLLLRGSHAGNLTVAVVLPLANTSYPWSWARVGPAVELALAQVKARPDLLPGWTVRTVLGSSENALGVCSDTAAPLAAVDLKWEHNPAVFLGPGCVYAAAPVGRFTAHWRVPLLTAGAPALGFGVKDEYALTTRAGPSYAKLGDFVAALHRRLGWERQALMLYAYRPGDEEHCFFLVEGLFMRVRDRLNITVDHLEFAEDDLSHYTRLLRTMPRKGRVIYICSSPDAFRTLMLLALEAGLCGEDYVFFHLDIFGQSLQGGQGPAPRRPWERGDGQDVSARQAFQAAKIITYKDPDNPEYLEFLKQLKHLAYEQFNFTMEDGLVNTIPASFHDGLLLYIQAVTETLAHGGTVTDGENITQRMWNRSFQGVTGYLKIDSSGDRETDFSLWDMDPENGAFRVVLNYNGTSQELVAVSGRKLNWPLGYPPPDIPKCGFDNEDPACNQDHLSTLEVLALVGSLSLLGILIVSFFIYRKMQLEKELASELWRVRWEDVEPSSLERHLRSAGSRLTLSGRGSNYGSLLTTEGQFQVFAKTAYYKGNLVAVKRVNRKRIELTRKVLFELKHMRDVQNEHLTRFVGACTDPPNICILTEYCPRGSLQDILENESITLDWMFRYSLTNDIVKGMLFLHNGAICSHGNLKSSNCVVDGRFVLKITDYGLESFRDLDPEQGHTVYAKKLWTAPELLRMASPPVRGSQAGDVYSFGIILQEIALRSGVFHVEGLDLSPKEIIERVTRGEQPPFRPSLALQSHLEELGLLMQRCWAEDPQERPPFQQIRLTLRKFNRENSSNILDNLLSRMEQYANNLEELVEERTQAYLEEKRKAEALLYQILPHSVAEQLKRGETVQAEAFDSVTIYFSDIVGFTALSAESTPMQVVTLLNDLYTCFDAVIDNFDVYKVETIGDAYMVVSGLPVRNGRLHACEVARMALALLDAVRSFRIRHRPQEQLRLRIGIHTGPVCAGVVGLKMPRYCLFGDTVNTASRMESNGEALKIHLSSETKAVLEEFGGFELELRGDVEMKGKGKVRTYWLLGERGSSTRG
# HSV augment: increases HSV replication in cells; HSV replication augmentation in cells, fold increase; maximum fold increase; hit rate 0.005% among 220,000; AID 1956; in the data active = maximum fold increase above about 1.5; tested in PC3 cells
# Yeast cmpd fluor: flagged as fluorescent in efflux inhibitor counter-screen; shares compounds with Efflux pump mplx; S. cerevisiae AD/pABC3, compound fluorescence, flow cytometry; fluorescence ratio to DMSO, % at 10 µM; hit rate 4% among 1,700;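 active = fluorescence ratio to DMSO above its plate's cutoff, the plate mean ratio plus 5 SD, cut at about 210% in these data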;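 note: unstained yeast with no Nile Red so the signal is compound autofluorescence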
# CaMdr1 efflux inh: blocks the Candida albicans Mdr1 efflux pump in yeast | shares compounds with Efflux pump mplx | S. cerevisiae AD/CaMDR1, Nile Red efflux, flow cytometry | inhibition, % at 10 µM | hit rate 1% among 1,700 | AID 588518; in the data active = inhibition above about 26%;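 note: 0% = DMSO vehicle and 100% = reference inhibitor; higher means more Nile Red retained so more efflux inhibition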
# CaCdr2 efflux inh: blocks the Candida albicans Cdr2 efflux pump in yeast | AID 588520 | S. cerevisiae AD/CaCDR2, Nile Red retention, flow cytometry | Nile Red retention ratio vs DMSO, % at 10 µM | hit rate 4% among 1,700 | shares compounds with Efflux pump mplx; in the data active = Nile Red retention ratio vs DMSO above about 190%;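 note: higher ratio means more blocking of Cdr2 efflux of the dye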
# Cdr1 pump inh: inhibitors of Candida albicans Cdr1 efflux pump; AID 588522; hit rate 1% among 1,700; shares compounds with Efflux pump mplx; S. cerevisiae AD/CaCDR1, Nile Red efflux, flow cytometry; inhibition, % at 10 µM;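 active = inhibition above the screen-wide mean plus twice its standard deviation, cut at about 32% in these data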
# * = called active by the depositor; i = inactive; / = no result given. Hits are enriched below; roughly 1% of the tested compounds scored in any of these assays.
SMILES,A1 inh,NPR2 activator,H9c2 TAG inh,Efflux pump mplx,NPR1 activator,HSV augment,Yeast cmpd fluor,CaMdr1 efflux inh,CaCdr2 efflux inh,Cdr1 pump inh
COc1ccc(CN2C[C@]3(C=C4CCCCC4n4c(=O)n(-c5ccccc5)c(=O)n43)N=C2NC(=O)c2ccccc2)c(OC)c1 (some centres undefined),/,-3.2,/,/,-2.4,/,/,/,/,/
O=c1[nH]c(C2CCN(S(=O)(=O)c3ccccc3C(F)(F)F)CC2)nc2c1nnn2Cc1ccccc1,-0.7,-0.4,/,3.1*,17.4,/,109.0,-0.2,103.8,-0.2
COc1ccc(S(=O)(=O)N2CCCCC2)cc1NC(=O)c1ccc(CS(C)(=O)=O)cc1,-0.9,1.6,29.2,1.1*,-4.0,/,113.2,0.5,112.3,0.1
CN1CCN(C(=O)c2ccccc2-c2ccccc2C(=O)O)CC1,0.9,0.0,/,6.7*,2.6,i,101.8,-0.3,78.2,0.0
CC(C)C(O)(C#CCN1CCCCC1)C(C)C,0.5,1.6,-3.5,13.8*,2.4,i,111.2,-0.3,106.3,0.0
COc1cc2c(cc1OC)CSC1C(=O)N(C)C(SC2)C(=O)N1C,/,-2.6,/,/,-2.8,/,/,/,/,/
CN(C)S(=O)(=O)c1ccc(N2CCCC2)c(C(=O)Nc2nc3c(ccc4ccccc43)s2)c1,1.6,0.8,/,1.9*,9.9,i,107.9,0.0,122.6,0.4
O=C(COc1ccccc1C(=O)NCc1ccccc1)Nc1ccc(I)cc1,/,-9.0,/,/,-9.0,/,/,/,/,/
N#CCCn1cc(/C=N/O)c(-c2ccc(-c3ccccc3)cc2)n1,0.0,-15.4,/,-0.3,-14.4,i,/,/,/,/
COc1ccc(CC(=O)Nc2ccc(NC(=O)c3ccc(Br)cc3)cc2)cc1OC,-0.8,7.8,-0.8,0.8*,0.7,/,98.9,-0.3,98.1,0.1
C=CCn1cc(/C=N/NC(=O)COc2cccc3cccnc23)c2ccccc21,-0.6,0.3,/,0.0,0.9,i,/,/,/,/
CCCCc1ccc(-c2csc(/C(C#N)=C\c3ccco3)n2)cc1,0.8,-7.7,-9.4,0.6*,-2.8,/,111.5,-0.2,90.9,0.3
Cc1c(C(=O)O)oc2ccc(S(=O)(=O)NC3CCCCCCC3)cc12,0.6,4.9,/,1.0*,-1.6,i,100.3,-0.1,96.3,0.0
CC(SCc1ccccc1)C(=O)N/N=C/c1ccc(OCC(=O)NCc2ccco2)cc1 (centres undefined),-1.2,5.6,/,13.8*,0.5,i,117.5,-0.2,93.5,0.5
COC(=O)Cn1cc(/C=C/c2cc[n+](C)cc2)c2ccccc21,-0.6,-0.1,-6.7,0.1,-9.6,/,173.8,1.0,141.3,0.6
c1nc(NCCN2CCOCC2)c2sc3nc(N4CCOCC4)c4c(c3c2n1)CCC4,0.4,9.7,/,0.0,13.6,/,/,/,/,/
COc1ccc(-c2ccc(-c3noc(-c4ccccc4OC)n3)c(OC)n2)cc1,-0.5,-4.2,-5.2,0.5*,8.6,i,98.6,-0.1,116.2,0.0
c1ccc(Cn2ccc3ccc(-c4ccc5ccn(Cc6ccc(-c7ccccc7)cc6)c5c4)cc32)cc1,/,-4.6,/,/,0.9,/,/,/,/,/
CCOc1ccc(NC(=O)CSc2ncn[nH]2)c([N+](=O)[O-])c1,-0.8,3.2,-12.8,18.0*,4.1,i,98.2,-0.5,85.2,-0.1
O=C(CSc1nnc(-c2ccccn2)n1-c1ccccc1)c1ccc2c(c1)OCO2,/,-6.3,/,/,-2.4,/,/,/,/,/
N#C/C(=C\c1ccc(O)c([N+](=O)[O-])c1)c1nc2ccccc2s1,/,2.5,/,/,9.7,i,/,/,/,/
O=S1(=O)c2ccc(N3CCC[C@@H]3CO)cc2OCCCN1C1CC1,/,-2.2,/,/,3.7,/,/,/,/,/
O=C(Oc1c(-c2ccccc2)c(=O)n2c3c(cccc13)CC2)c1ccc(Cl)cc1,-0.4,-3.7,-5.0,0.0,-2.2,i,96.9,-0.1,96.5,0.0
CC(=O)Nc1sc2c(c1-c1nc3ccccc3s1)CN(C(C)C)C2,/,8.4,/,/,10.9,/,/,/,/,/
CCCSc1nc(C)c(-c2csc(C(C#N)=C3CCCC3)n2)cc1C#N,0.2,5.6,/,0.9*,-28.8,i,108.3,-0.1,114.1,0.1
SMILES,A1 inh,NPR2 activator,H9c2 TAG inh,Efflux pump mplx,NPR1 activator,HSV augment,Yeast cmpd fluor,CaMdr1 efflux inh,CaCdr2 efflux inh,Cdr1 pump inh
Oc1ccc(N=Nc2c(O)ccc3ccccc23)cc1,-2.5,-7.5,/,0.8*,-5.9,i,144.9,-0.2,204.3*,0.1
N#CC(C(=O)NCc1ccccc1)c1nc2ccccc2nc1N1CCCC1 (centres undefined),0.4,3.0,23.8,0.9*,4.5,i,101.8,-0.1,103.6,0.1
Cc1cc(C)c2nc(NC(=O)c3ccco3)sc2c1,-5.5,-7.5,/,0.1,0.9,/,/,/,/,/
COC(=O)[C@@]12CCCCC=C1N(CCc1ccc(Cl)cc1)C(=O)[C@H]2CC(=O)NCc1cccc2ccccc12,/,3.7,/,/,1.5,/,/,/,/,/
CC(CCc1ccccc1)NC(=O)c1ccc(NC(=O)c2cccc(Br)c2)cc1 (centres undefined),-0.1,-3.1,/,6.5*,-10.1,i,99.0,0.1,127.0,0.0
Cc1ccc(N2C(=O)[C@@H]3[C@H](C2=O)C2c4ccccc4C=NN2[C@@H]3C(=O)c2ccc(Cl)cc2)cc1 (some centres undefined),-1.3,1.1,/,-0.1,3.4,i,/,/,/,/
CCCCc1ccc(-c2csc(/C(C#N)=C/c3ccc(C)o3)n2)cc1,-0.7,-1.9,-13.8,0.2,2.2,i,/,/,/,/
O=C(C1CCCO1)N1CCN(S(=O)(=O)c2ccccc2)CC1 (centres undefined),1.1,4.7,/,5.9*,0.9,i,94.0,0.0,76.3,-0.1
COC(=O)Cc1cc(=O)n2[nH]c(C)c(-c3ccccc3)c2n1,-0.2,26.9,-3.1,-0.1,17.3,i,/,/,/,/
CCCCNC(=O)C1(C(=O)c2ccc(OC)cc2)CC(c2ccccn2)=NO1 (centres undefined),/,0.9,/,/,1.8,/,/,/,/,/
NC(=NCc1ccccc1)NC(=O)OCc1ccccc1,/,-1.3,/,/,0.5,/,/,/,/,/
CC(CCN1CCC(C(O)(c2ccccc2)c2ccccc2)CC1)Oc1cc(F)cc(F)c1 (centres undefined),/,-7.7,/,/,-15.4,/,/,/,/,/
COc1ccc(OCCSc2nnc(CCNC(=O)c3ccc(Cl)c(Cl)c3)n2C)cc1,0.5,-11.6,/,-0.1,-20.4,i,/,/,/,/
C=CC[C@@H]1NN2C(=O)[C@@H](CCc3ccccc3)[C@@H]3c4ccccc4C=NN3[C@@H]2c2ccccc21,/,0.6,/,/,1.2,/,/,/,/,/
